The sample as a whole holds a higher share of hits than the screen did.
KDM5B inhibitor: inhibitors of human KDM5B histone demethylase; KDM5B demethylase, FDH-coupled NADH fluorescence (FDH is formaldehyde dehydrogenase); Potency, µM (doses to about 57.7 µM), usual class: inhibitors; actives 2.6% (n = 220,000); AID 1347165; active = well fitted inhibition curve with a large enough effect; also: 0% is about no effect; nearly all actives have a fitted effect of over 70% in size
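Here, H3K4me3 peptide (12.5 µM in substrate mix) is demethylated by KDM5BΔAP, 200 nM final, after 10 min compound exposure. Formaldehyde product is coupled through FDH (0.25 U/mL in mix) to NADH fluorescence; 30-min ΔRFU feeds dose-response curves.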
* hit, by the source's call; i = inactive. Potency is read from the fitted curve at half-maximal effect.

SMILES | KDM5B inhibitor
COC(=O)c1ccc(COc2ccc3c(=O)c(Oc4ccc(OC)cc4)c(C(F)(F)F)oc3c2)cc1 | i
CCCn1c(-n2nc(CC)cc2CC)nc2c1c(=O)n(CC(N)=O)c(=O)n2C | i
Cc1ccc(NC(=O)c2nc3ccccc3n(C)c2=O)cc1C | i
Cc1nc(Cl)c(C(=O)O)c(C)c1Cl | i
CC(=O)NC1(C)CCN(Cc2cccc(Oc3ccccc3)c2)CC1 | i
O=C(Cc1ccsc1)N1CCCN(c2cc(-c3ccc(Cl)cc3)[nH]n2)CC1 | i
O=C(NCc1ccncc1)c1cc(C2CC2)nc2onc(C3CCCN3)c12 (stereo not drawn) | 79µM*
C=CCN(C)C(=O)CC1COc2ccc(C(=O)N(C)C)cc2N1C (stereo not drawn) | i
COCCNC(=O)c1ccc(OC2CCN(CC3CCOC3)CC2)c(Cl)c1 (stereo not drawn) | i
CC(NC(=O)c1n[nH]c(=O)c2ccccc12)c1ccc(F)cc1 (stereo not drawn) | i
O=c1cc(N2CCOCC2)oc2c(-c3ccc(F)cc3)nccc12 | 35µM*
COC[C@@H]1CN(C(=O)c2ccc(C#N)cc2)C[C@H]1c1nc(C)no1 | i
CCCCN(CC)C(=O)CCNC(=O)Cn1cnc2sc3c(c2c1=O)CCCC3 | i
CN1CC(=O)N(C2CCNC2)Cc2c1ncnc2N(C)Cc1ccc(F)cc1 (stereo not drawn) | i
COc1cc2ccccc2cc1C(=O)N1CCN(CC(=O)Nc2cccc(F)c2)CC1 | i
COc1ccc(Cl)cc1C(=O)N1CC(C)CC(C)C1 (stereo not drawn) | i
CCc1ccccc1NC(=O)c1cc2c(=O)[nH]c(C)cn2n1 | i
Cc1ccc(NC(=S)NCc2ccccc2)c(Br)c1 | i
Cc1nc2ccccc2nc1SCC(=O)NC1CCCCC1 | i
Cc1cc(C(=O)NCc2ccc(F)cc2)c2c(C3CCCNC3)noc2n1 (stereo not drawn) | i
CN1CCN(c2cc(-c3cncc(N)c3)nc(N)n2)CC1 | 20µM*
Cc1ncc(COC(=O)C(C)C)c2cc(-c3nc(-c4ccccc4F)no3)c(=O)oc12 | i
COc1cc(CN2CCN(c3ncnc(C)c3C)CC2CCO)cc(OC)c1 (stereo not drawn) | i
COc1cccc(C(=O)N[C@@H]2CN(c3ccccn3)C[C@H]2CN(C)C)c1OC | 28µM*
Cc1ccc(C(=O)N/N=C/c2ccccc2)s1 | i
SMILES | KDM5B inhibitor
CC(c1cccc(NC(=O)c2ccccc2)c1)N(C)CC(=O)NC(=O)Nc1ccccc1 (stereo not drawn) | i
Cc1ccc(C)c(C(=O)COC(=O)c2cc3ccccc3[nH]2)c1 | i
O=C(NCc1c[nH]c(=O)[nH]c1=O)C1CCN(Cc2ccco2)CC1 | i
Cc1noc(-c2cn(C3CCCN(C(=O)c4ccc5[nH]ccc5c4)C3)nn2)n1 (stereo not drawn) | i
CCOC(=O)C1=C(C)N(Cc2ccc(C(=O)N3CCCCC3)cc2)C(=O)CC1c1cccc(C)c1 (stereo not drawn) | i
CNC(=O)CCn1ncc2cc(OCc3ccccc3-c3cccc(NC(C)=O)c3)ccc21 | i
Cn1cc(-c2cccc(CCOc3cnc4c(ccn4CC(=O)O)c3)c2)cn1 | 40µM*
CN(CC1CCOCC1)S(=O)(=O)c1ccc(F)c(Cl)c1 | i
COc1cccc(CN2C[C@@H](CO)[C@H](c3ccccn3)C2)c1 | i
Cc1cc(Cl)ccc1NC(=O)Cn1nc(C)c2ccccc2c1=O | i
CNC(=O)c1ccc2c(c1)NC(C)(COc1ccccc1)CO2 (stereo not drawn) | 32µM*
CNC(=O)C1(C)CN(Cc2ccccc2)Cc2ccc(Nc3ccccc3)nc21 (stereo not drawn) | 35µM*
CCCN1CCN(c2ncnc3sc(C(=O)Nc4c(C)cc(C)cc4C)c(C)c23)CC1 | i
CCc1ccc(CN2CCCC(CNC(=O)c3cccc(OC)c3OC)C2)o1 (stereo not drawn) | i
O=C(CSc1nnnn1C1CCCC1)N1CCN(S(=O)(=O)c2ccc3ccccc3c2)CC1 | i
CN1CCC(OC2CCN(S(=O)(=O)c3ccc(F)cc3)CC2)CC1 | i
NCCC(=O)N1CCC(n2nccc2NC(=O)Nc2cccc(F)c2)CC1 | 11µM*
N#C/C(=C/c1ccc(O)cc1)c1nc(C2CC2)cs1 | i
COc1ccc(-n2nc(C(=O)NCC(=O)N3CCN(c4ccccn4)CC3)c3ccccc3c2=O)c(OC)c1 | i
CCCn1c(-n2nc(C)cc2C)nc2c1c(=O)n(CCN1CCOCC1)c(=O)n2C | i
COc1ccccc1CNC(=O)COC(=O)c1nn(CC(C)C)c(=O)c2ccccc12 | i
O=C(Nc1c(-c2ccccc2)nc2sccn12)c1cccc(S(=O)(=O)N2CCCC2)c1 | i
CCOC(=O)c1nc2ccccc2nc1NCc1ccc2c(c1)OCO2 | i
CCc1ccc(C(=O)C(C)OC(=O)c2ccc3c(c2)CCCC3)cc1 (stereo not drawn) | i
Cc1ccc(-c2cc(C(=O)NC3CCCCC3C)c3ccccc3n2)cc1C (stereo not drawn) | i
SMILES | KDM5B inhibitor
COc1ccc(-c2cc(N3CCCC(NC(=O)c4cccc(OC)c4)C3)n[nH]2)cc1 (stereo not drawn) | i
CCOc1ccc(NC(=O)C(=O)c2c(C)n(C)c3ccccc23)cc1 | i
COc1ccc(OCCN2CCN(C(=O)c3ccc(OC)c(OC)c3)CC2)cc1 | i
Cc1c(C(=O)c2ccc[nH]2)oc2ccc(F)cc12 | i
NC(=O)c1cc2c(nc1N1CCC3(CCCN(CC4CCC4)C3)C1)CCC2 (stereo not drawn) | 25µM*
CN1Cc2cccn2CC1CNC(=O)c1cccc(F)c1 (stereo not drawn) | 25µM*
Cc1ccc(C)c(C(=O)N[C@@H]2CN(c3ccncn3)C[C@H]2CO)c1 | i
O=C(NCCc1csc(-c2cccnc2)n1)C1NCCc2[nH]cnc21 (stereo not drawn) | 13µM*
CCc1ccc(-c2cc(C(F)(F)F)n3nc(C(=O)NCc4cnn(C)c4C)cc3n2)s1 | i
CC(C)=CCN1C[C@H](NC(=O)CCc2cccs2)C[C@H]1C(=O)NC(C)C | i
Cc1cccc(NC(=O)CN(C)C(=O)Cc2cccc(C(F)(F)F)c2)c1C | i
CC(C)CCNC(=O)Cc1cccs1 | i
CCCCN1CCOc2ccc(C(=O)NCc3ccccc3F)cc2C1 | i
CN(C)S(=O)(=O)c1ccccc1CNS(=O)(=O)c1ccc2c(c1)CCC2 | i
COC(=O)C1=C(C)N(c2ccccc2)C(=S)NC1c1cccs1 (stereo not drawn) | i
O=C(CCc1nc2ccccc2s1)NCC1Cn2cccc2CN1Cc1ccccc1 (stereo not drawn) | 25µM*
CCc1ccc(-c2csc(/C(C#N)=C/Nc3cccc(C)c3C)n2)cc1 | i
CCc1cn[nH]c1C1CCCN(C(=O)c2cnn(-c3ccccc3OC)c2)C1 (stereo not drawn) | i
c1cncc(COC2CCN(c3ncncn3)CC2)c1 | i
O=C(Cn1ccn2nc(-c3ccccc3)c(CO)c2c1=O)NCCCc1ccccc1 | i
COCCN(C)C(=O)C1(C)CN(Cc2ccccc2)Cc2ccc(NCC(C)C)nc21 (stereo not drawn) | 32µM*
CC1CCN(C(=O)c2cc(-c3ccncc3)nc3ccccc23)CC1 | i
CCNC(=O)CN1CCN(c2nccc(C3CCCC3)n2)CC1 | i
CCCCc1nnc(NC(=O)CCc2c[nH]c3ccccc23)s1 | i
O=C(Cn1c(=O)n(C2=CCCCC2)c2ccccc21)NCc1nnc2n1CCCCC2 | i
CCCc1ccc(NC(=O)Cn2cnc3c2c(=O)n(C)c(=O)n3C)cc1 | i
CN(CC1CCCN(CCc2ccc(Cl)cc2)C1)C(=O)c1ccc(-n2cnnn2)cc1 (stereo not drawn) | i
CCCCCCn1nc(C(=O)OCC(=O)Nc2cc(C)on2)c2ccccc2c1=O | i
CNC(=O)c1nn(CC(=O)NCCc2ccc(F)cc2)c(=O)c2ccccc12 | i

High-throughput results deposited in PubChem BioAssay by National Center for Advancing Translational Sciences (NCATS).
